Mito fusion yeast – blocks mitochondrial division or promotes mitochondrial fusion. S. cerevisiae fusion-defective mutant growth rescue, CellTiterGlo 48 h. actives 0.23% (n = 320,000). Potency, µM (series often up to 46.1 µM), for inactives: at the highest dose growth rescue (activation), hits mostly activators; note: % of control where 0% means no effect; nearly all actives have a fitted effect of over 45% in size
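Yeast fusion mutant, YPEG (non-fermentable carbon), compound, 48 h at 37C non-permissive; CellTiterGlo added, 10 min RT, luminescence read. Rescued growth = division inhibition.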
GLP-1R inv ag – acts as inverse agonist at human GLP-1 receptor. P43220. HEK293 GLP-1R CRE-luciferase, luminescence, 24 h; GLP-1R form is constitutively active. Potency, µM (doses to about 38.3 µM), inactives show at the highest dose activity change, negative = inhibition, actives largely listed as inhibitors. actives 1.6% (n = 410,000); note: % is set by controls: 0 for no effect and ±100 for the full control effect; nearly all actives have a fitted effect of over 55% in size
Target sequence (P43220 whole entry, looked up): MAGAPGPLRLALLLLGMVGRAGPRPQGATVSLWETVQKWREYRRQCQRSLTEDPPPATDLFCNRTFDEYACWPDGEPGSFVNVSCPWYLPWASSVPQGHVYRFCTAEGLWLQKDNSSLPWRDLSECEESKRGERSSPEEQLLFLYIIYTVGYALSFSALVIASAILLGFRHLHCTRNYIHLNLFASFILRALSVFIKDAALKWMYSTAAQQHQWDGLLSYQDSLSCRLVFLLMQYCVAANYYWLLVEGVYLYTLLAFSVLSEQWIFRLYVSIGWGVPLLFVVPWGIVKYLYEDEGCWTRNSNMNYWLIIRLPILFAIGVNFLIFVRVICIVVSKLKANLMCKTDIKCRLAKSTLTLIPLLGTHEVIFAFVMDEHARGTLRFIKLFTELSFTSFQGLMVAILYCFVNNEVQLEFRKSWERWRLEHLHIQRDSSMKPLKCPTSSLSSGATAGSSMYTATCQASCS
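HEK293 cells stably co-expressing constitutively active GLP-1R and a cAMP-responsive luciferase reporter were seeded in DMEM with 10% Nu serum, given compounds after 12 h, and incubated 24 h at 37 deg C. Luminescence was then read.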
BRCA1 expr act – activators of BRCA1 expression; actives 1.1% (n = 380,000); AID 624202; MCF7-BRCA1-FFLuc reporter, luminescence, 48 h; response scale: scaled: vehicle 0%, 10 µM genistein 100%; Potency, µM (top dose mostly 46.1 µM), for inactives: at the top dose activation, usual class: activators; note: nearly all actives have a fitted effect of over 80% in size
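MCF7 cells carrying a BRCA1-firefly luciferase reporter (2000 cells/well, phenol-red free MEM) were attached for 2 h at 37 °C, then given compounds for 48 h. Luminescence was read 15 min after luciferase reagent; activity normalized to genistein (10 microM) and DMSO.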
GLP1R cytotox – cytotoxicity in counter-screen for GLP-1R inverse agonists. Potency, µM (titrated, usually from 38.3 µM), for the others: at the top dose activity change, negative = inhibition, usual class: inhibitors. actives 0.13% (n = 410,000). HEK293 cAMP-luciferase reporter cells, luminescence, 24 h;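 note: loss of luciferase light is scored as toxicity; % is set by controls: 0 for no effect and ±100 for the full control effect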
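Cells in DMEM/10% Nu serum/1% pen-strep, 1536-well format. Pre-incubated 12 h, dosed with 23 nL compound, incubated a further 24 h. Luciferase detection, 12 min at room temp, luminescence.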
GLP-1R agonist – agonists of human GLP-1 receptor | P43220 | Potency, µM (highest dose often 45.6 µM), inactives show at the top dose activation, most hits filed as activators | HEK293 GLP-1R CRE-luciferase, luminescence, 4-6 h; cells express a hypersensitive GLP-1R form | actives 0.007% (n = 380,000); note: % of control where 0% means no effect
* hit, by the source's call; u = inconclusive; x = not tested or not shown; [ ] = another dose, or the depositor's remark. A selection: hits, their analogues and other compounds. The true share with any hit is near 2.8%. Calls come from the whole dose curve; as a rule, active = well fitted curve in the direction sought with a large enough effect; inconclusive = small, poorly fitted or top-dose-only effect, or another doubt; inactive = no such curve, though single readings can be large; an effect the other way counts as inactive or inconclusive. Potency is the fitted concentration of half-maximal effect.

SMILES	Mito fusion yeast	GLP-1R inv ag	BRCA1 expr act	GLP1R cytotox	GLP-1R agonist
O=C(CSc1nnc(C2CCCCC2)o1)Nc1ccccc1Cl	1%	-9%	10µM*	1%	8%
CN(C)N(Cc1ccccc1)C(=O)C(O)(c1ccccc1)c1ccccc1	2%	13µM*	-15%	-4%	-1%
O=C(Nc1sc(-c2ccccc2)cc1C(=O)O)c1ccccc1	28%	u	11µM*	18%	-4%
CCOc1cccc(C(=O)Nc2ccc3oc(Cc4ccc(Cl)cc4)nc3c2)c1	14%	2.2µM*	-65%	-29%	-3%
Cc1ccc(/C=N/NC(=O)c2ccccn2)o1	-1%	5%	11µM*	-1%[1.53 µM]	0%
Cc1cccc(-n2ccnc2SCC(=O)Nc2ccc(F)cc2F)c1C	x	u	-22%	-14%	13%
CCOC(=O)c1ccc(/C=C2/C=C(c3ccccc3)N(c3ccc(Cl)c(C(=O)O)c3)C2=O)cc1	-11%	10µM*	-66%	-15%	-1%
CCOC(=O)N1CCN(C(=O)c2ccc3c(=O)n(Cc4ccc(Cl)cc4)c(=S)[nH]c3c2)CC1	-18%	2µM*	-40%	-17%	1%
Cn1c(Oc2ccc(F)cc2)c(C=O)c2ccccc21	5%	10µM*	-4%	-12%	5%
Nc1ccc(C#Cc2ccccc2)cc1	3%	0%	41%	u	3%
O=C(Cn1c(=S)[nH]c2ccccc2c1=O)N1CCN(c2ccccc2)CC1	-6%	-19%	5%	17%	2%
Cc1c(C(=O)NCc2ccc(F)cc2)oc2ccc(S(=O)(=O)N3CCCCC3)cc12	x	10µM*	x	3%	x
Cc1nc2ncnn2c(N2CCN(C(c3ccccc3)c3ccccc3)CC2)c1C	12%	0%	-10%	-7%	-2%
CS(=O)(=O)c1ccc2nc(NC(=O)c3cc([N+](=O)[O-])cc([N+](=O)[O-])c3)sc2c1	2%	10%	0%	-21%	-4%
C=CCc1cccc(C=Nc2cccn3cc(-c4ccccc4)nc23)c1O	3%	17%	11µM*	1%	14%
COc1ccc(-n2cc(-c3ccccc3)c3c(NC4CCCC4)ncnc32)cc1	x	1.8µM*	x	1%	x
O=S(=O)(c1ccccc1)N1CCN(C(=S)Nc2ccc(F)cc2)CC1	-2%	-3%	-25%	-11%	-7%
Oc1ccc(/C=N/Nc2ccc(C(F)(F)F)cn2)cc1	0%	u	6.3µM*	-8%	13%
CCc1cc(=O)[nH]c(SCC(=O)Nc2cc(C)on2)n1	-1%	30%	-15%	4%	8%
CCOC(=O)CSc1c(-c2ccc(Cl)cc2)[nH]c2ccccc12	u	-79%	u	u	2%
COc1ccc(C(=O)CC(=O)c2ccc(OC)cc2)cc1	2%	-18%	48%	9%	-1%
COc1ccc(C(=O)COC(=O)Cc2c[nH]c3ccccc23)c(OC)c1	12%	u	-12%	3%	9%
COCCN(Cc1ccccc1)C(=O)c1cccc(S(=O)(=O)N2CCN(c3ccccc3)CC2)c1	0%	10µM*	-31%	-4%	10%
S=C1NCN(Cc2ccco2)CN1c1ccccc1	-4%	-5%	25%	2%	-1%
Cc1nc(N2CCC(C)CC2)c2nnn(Cc3ccccc3)c2n1	10%	10µM*	-30%	3%	21%
SMILES	Mito fusion yeast	GLP-1R inv ag	BRCA1 expr act	GLP1R cytotox	GLP-1R agonist
Cc1ccc(-c2nc(-c3ccccn3)no2)cc1Cl	-4%	1.6µM*	-90%	-4%	-6%
Cn1c(C2=C(O)CN(c3ccccc3)C2=N)nc2ccccc21	-3%	7%	-2%	-1%	11%
O=C(Nc1ccccc1)N1CCOCC1	-3%	0%	4%	3%	9%
COc1ccc(NC(=O)CC2C(=O)N(c3ccc(C)cc3)C(=O)N2C2CCCCC2)cc1 (configuration not stated)	x	-5%	-5%	-1%	-1%
Cn1cc(CNC(=O)c2ccc3nc(Cc4ccccc4F)oc3c2)cn1	2%	9%	102%	8%	9%
Cc1cc(C)cc(Nc2cc(C)nc3nc(C)nn23)c1	1%	9%	-21%	0%	15%
Cc1cccc(NC(=S)NNc2cccc(Cl)c2)c1	-35%	10µM*	-57%	-11%	9%
CO[C@H]1CN(C)C(=O)c2cc(NC(=O)c3ccccc3)ccc2OC[C@H](C)NC[C@@H]1C	x	18%	x	4%	x
CC(C)Nc1ncnc2c1cnn2-c1ccccc1	11%	-7%	u	6%	-1%
Cc1ccccc1-c1cnc(C(O)c2ccc(F)cc2)[nH]1 (configuration not stated)	x	26%	u	-8%	6%
CCOC(=O)N1CCN(C(=O)CSCc2ccccc2)CC1	-6%	8%	11µM*	-14%	-4%
COc1cc(-c2nc(-c3ccccn3)no2)cc(OC)c1OC	-4%	0%	7.9µM*	5%	15%
COc1ccc2cc3cc(C(=O)N4CC(C)CC(C)C4)oc3nc2c1 (configuration not stated)	3%	u	10µM*	-7%	8%
COc1ccc2[nH]c3c(c2c1)CCN1C(=O)C(CC(=O)NCCC2=CCCCC2)C[C@H](C(=O)N(C(C)C)C(C)C)[C@@]31C (some centres not stated)	x	10µM*	-68%	u	-2%
COc1cc(-c2nc3ccc(C)cn3c2NCc2ccccc2)ccc1SC1CCCCC1	11%	4µM*	-42%	-15%	0%
CCc1nnc(NC(=O)C2COc3ccccc3O2)s1 (configuration not stated)	1%	-7%	11µM*	1%	-29%
CN1CCCN(C(=O)/C=C/c2ccc(Cl)cc2Cl)CC1	-4%	7.9µM*	94%	u	-7%
COc1ccc(CNC(=O)Nc2cccc(Cl)c2)cc1	-1%	-25%	7.1µM*	6%	8%
COc1cccc(C(=O)C2CCCN(Cc3cn[nH]c3C3CCCCC3)C2)c1 (configuration not stated)	-2%	10µM*	-11%	-7%	14%
CCn1c(NCc2ccc(N(C)C)cc2)nc2ccccc21	-6%	0%	80%	3%	18%
CN(Cc1cccc(F)c1)C(=O)CSc1nnnn1C1CC1	1%	14%	12%	0%	8%
COc1ccc2[nH]c(=O)c(COC(=O)c3ccco3)cc2c1	-6%	24%	0%	-4%	-10%
C#CC(=O)N(c1cccc(OC)c1)C(C(=O)NC1CCCC1)c1cccs1 (configuration not stated)	-4%	3.2µM*	-74%	u	-4%
Cn1c(-n2cccc2)c(-c2c(-c3ccc(F)cc3)[nH]c3c2c(=O)[nH]c(=O)n3C)c(=O)[nH]c1=O	x	1%	x	-4%	x
S=C(NCc1cccnc1)Nc1cc(Cl)cc(Cl)c1	-3%	10µM*	-30%	-1%	2%
Cc1ccc(NC(=O)CSc2nc(=O)cc(N)n2CCc2ccccc2)cc1	-5%	15%	-6%	0%	-4%

Screening results (PubChem)
